In all, about 2,400 compounds went through this assay and about 750 (31%) were called active.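 How the source made its calls: active means median signal gain over dofetilide-blocked control wells reaching their mean plus 3 SD, so readout 1 at least 0; inactive means the rest.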 The list shows a part of the results.

In this experiment the target is Voltage-gated inwardly rectifying potassium channel KCNH2 (Homo sapiens) (UniProt Q12809). Briefly: hERG protection against dofetilide inhibition, confirmation, cell-based, thallium flux, duplicate retest, dofetilide IC70 (AID 1835). The following applies: hERG cell line, FluxOR thallium flux, dofetilide-blocked; at 10 µM; active compounds read high. On the technique in general: The hERG channel carries a current that helps repolarise heart muscle cells.
Sequence of Voltage-gated inwardly rectifying potassium channel KCNH2 (Homo sapiens) (Q12809 whole entry, looked up): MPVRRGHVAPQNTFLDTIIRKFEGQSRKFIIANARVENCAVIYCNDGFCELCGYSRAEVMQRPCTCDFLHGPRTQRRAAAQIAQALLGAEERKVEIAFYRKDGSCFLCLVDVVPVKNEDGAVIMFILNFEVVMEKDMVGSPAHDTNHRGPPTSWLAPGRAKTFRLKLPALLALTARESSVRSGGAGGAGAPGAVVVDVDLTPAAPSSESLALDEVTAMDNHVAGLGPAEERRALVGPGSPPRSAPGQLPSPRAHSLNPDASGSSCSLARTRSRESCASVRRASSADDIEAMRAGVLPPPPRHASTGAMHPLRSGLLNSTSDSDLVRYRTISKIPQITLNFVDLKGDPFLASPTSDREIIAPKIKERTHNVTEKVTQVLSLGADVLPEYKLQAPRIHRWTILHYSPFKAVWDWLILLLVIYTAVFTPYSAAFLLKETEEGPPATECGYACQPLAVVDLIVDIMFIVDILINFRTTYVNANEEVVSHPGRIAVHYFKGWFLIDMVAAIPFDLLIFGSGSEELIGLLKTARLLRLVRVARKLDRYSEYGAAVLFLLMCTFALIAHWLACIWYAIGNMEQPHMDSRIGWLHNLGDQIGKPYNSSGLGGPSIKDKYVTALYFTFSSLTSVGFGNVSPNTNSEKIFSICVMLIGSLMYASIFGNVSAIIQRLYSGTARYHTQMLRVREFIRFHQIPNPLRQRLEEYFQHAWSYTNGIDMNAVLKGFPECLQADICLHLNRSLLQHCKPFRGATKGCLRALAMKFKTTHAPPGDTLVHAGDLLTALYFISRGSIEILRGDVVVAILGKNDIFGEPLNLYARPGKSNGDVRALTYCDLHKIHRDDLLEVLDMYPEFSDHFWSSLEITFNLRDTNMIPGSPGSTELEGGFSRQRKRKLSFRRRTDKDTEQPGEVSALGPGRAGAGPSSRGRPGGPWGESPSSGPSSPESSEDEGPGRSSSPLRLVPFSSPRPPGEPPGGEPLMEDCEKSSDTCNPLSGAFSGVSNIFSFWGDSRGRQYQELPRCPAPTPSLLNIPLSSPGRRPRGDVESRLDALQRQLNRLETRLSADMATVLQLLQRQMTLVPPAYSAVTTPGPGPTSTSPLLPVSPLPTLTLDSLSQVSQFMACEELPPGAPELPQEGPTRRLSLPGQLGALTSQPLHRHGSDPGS
For `CCOc1cc(N2CCOCC2)c(OCC)cc1NC(=O)Cc1ccccc1`, the activity increase over dofetilide control, less the hit threshold is -2% (inactive). As for `Cn1c(=S)[nH]c2sc3c(c2c1=O)CCC(C(C)(C)C)C3` (stereo not drawn), the activity increase over dofetilide control, less the hit threshold was 59% (active).

Turning to `Cc1ccc(C2c3c(-c4ccccc4O)n[nH]c3C(=O)N2Cc2ccncc2)cc1` (stereo not drawn), the activity increase over dofetilide control, less the hit threshold was -3% (inactive). The result for `COc1ccc(S(=O)(=O)N2CCCC(C(=O)Nc3ccc(OC)c(OC)c3)C2)cc1` (stereo not drawn) reads -22% (inactive); that for `O=C(COC(=O)c1cccs1)NCCN1C(=O)CSC1=O`, -9% (inactive). As for `Cc1ccc(C(=O)NNC(=S)NC(=O)c2ccccc2)cc1`, the activity increase over dofetilide control, less the hit threshold was -40% (inactive). Turning to `CC(Nc1ccc(F)cc1)=[N+](C)CCNS(=O)(=O)c1ccc(Cl)cc1`, the activity increase over dofetilide control, less the hit threshold is -3% (inactive). On to `COCCn1c(=S)[nH]c2sc3c(c2c1=O)CCCC3`, for which the activity increase over dofetilide control, less the hit threshold was 28% (active). The figure for `CCOC(=O)c1sc2nc(N3CCOCC3)c3c(c2c1N)CCN(Cc1ccccc1)C3` is -5% (inactive). The result for `CCc1ccc2[nH]c(=O)c(-c3ccccc3)c(O)c2c1` reads -20% (inactive); that for `O=C(NC(=S)N1CCN(c2ccc(C(F)(F)F)cc2[N+](=O)[O-])CC1)c1cccs1`, 12% (active); that for `Cc1nn(CC(=O)Nc2ccc(C(=O)N3CCCC3)cc2)c(=O)c2ccccc12`, -11% (inactive). The figure for `Cc1cc(C)c2nc(NC(=O)C3CCCO3)sc2c1` (stereo not drawn) is -8% (inactive).

On to `Cc1nc(SCC(=O)NCC2CCCO2)c2c3c(sc2n1)CCCC3` (stereo not drawn), for which the activity increase over dofetilide control, less the hit threshold is 9% (active). Take `COCCCNC(=O)CC(NS(=O)(=O)c1ccc(F)cc1)c1ccc(OC)cc1` (stereo not drawn): the activity increase over dofetilide control, less the hit threshold was -1% (inactive).

Consider `CCOC(=O)c1sc(=S)n2c1[nH]c(=O)c1ccc(C(=O)OC)cc12`, for which the activity increase over dofetilide control, less the hit threshold was 51% (active).

Take `CC(=O)N1CCc2cc(S(=O)(=O)N3c4ccccc4CC3C)ccc21` (stereo not drawn): the activity increase over dofetilide control, less the hit threshold is -14% (inactive). For `Nc1ccc(NC(=O)Nc2ccc(N)cc2)cc1`, the activity increase over dofetilide control, less the hit threshold was -3% (inactive).

For `CC(C)c1ccc(CNc2nc3nc4c(c(=O)n3[nH]2)CCC4)cc1`, the activity increase over dofetilide control, less the hit threshold is -6% (inactive). The figure for `Clc1ccc(N=NN2CCOCC2)cc1` is -8% (inactive); for `COCCNC(=O)C(=O)N/N=C/c1ccc(C(=O)OC)cc1` it is -11% (inactive); for `O=C(NC(=S)Nc1cc(C(F)(F)F)ccc1Cl)c1ccccc1` it is 1% (active). The result for `O=C(NC(=S)N(Cc1ccccc1)Cc1ccccc1)c1ccccc1F` reads 32% (active); that for `Cc1ccc(-c2cccc(C3CC=CC4C3C(=O)N(Cc3ccccc3)C4c3ccc4ccccc4c3)c2)cc1` (stereo not drawn), -1% (inactive).

As to `NC(=O)C1CCN(C(=O)c2cc3c(s2)CCCC3)CC1`, the activity increase over dofetilide control, less the hit threshold was 9% (active). Turning to `O=C(c1ccc(C(F)(F)F)cc1)C1CCCN(C(=O)CCc2ccncc2)C1` (stereo not drawn), the activity increase over dofetilide control, less the hit threshold is -7% (inactive). Regarding `O=C(CCNC(=O)C1CCN(S(=O)(=O)c2ccc(F)cc2)CC1)NCc1ccc(Cl)cc1`, the activity increase over dofetilide control, less the hit threshold was -16% (inactive). The result for `COc1ccc(CNC(=O)C2CCCN2)cc1OC` (stereo not drawn) reads -14% (inactive); that for `N#CCCN(Cc1ccccc1)C(=S)NC(=O)c1ccccc1`, -3% (inactive); that for `COc1ccccc1C(=O)COC(=O)c1ccc(-n2cnnn2)cc1`, -21% (inactive).

As to `C/C(=N/NC(=S)Nc1cccc(C)c1)c1cccc([N+](=O)[O-])c1`, the activity increase over dofetilide control, less the hit threshold is -1% (inactive). Regarding `Oc1c(Br)cc(Br)cc1CNc1cccc2cccnc12`, the activity increase over dofetilide control, less the hit threshold is -19% (inactive). Take `CCc1ccc(NC(=O)C(=O)NNC(=O)COc2cccc(OC)c2)cc1`: the activity increase over dofetilide control, less the hit threshold is 14% (active). In the case of `COc1ccc(C2/C(=C(/O)c3ccc(Br)cc3)C(=O)C(=O)N2C)cc1` (stereo not drawn), the activity increase over dofetilide control, less the hit threshold was -7% (inactive). With `O=c1cc(CN2CCN(S(=O)(=O)c3ccc4c(c3)OCCO4)CC2)c2ccc(O)cc2o1`, the activity increase over dofetilide control, less the hit threshold was -5% (inactive).

Regarding `Cc1n[nH]c(C)c1CCNC(=O)C1CCC(=O)N(Cc2ccccc2F)C1` (stereo not drawn), the activity increase over dofetilide control, less the hit threshold is -15% (inactive).

As to `CC(C)(C)SCCNC(=O)CN1C(=O)c2ccccc2S1(=O)=O`, the activity increase over dofetilide control, less the hit threshold is -4% (inactive).

As to `O=C(NC(=S)Nc1ccccc1)c1cccs1`, the activity increase over dofetilide control, less the hit threshold is 12% (active). `CC1=[N+]([O-])C(C)(C)C(c2ccc(Br)cc2)=[N+]1[O-]`: the activity increase over dofetilide control, less the hit threshold is -3% (inactive).

Turning to `COC(=O)c1sccc1NC(=S)NCc1ccc(Cl)cc1`, the activity increase over dofetilide control, less the hit threshold is 19% (active).

On to `Cn1cc(CCC(=O)N2CCCC(Nc3ccc(F)cc3)C2)cn1` (stereo not drawn), for which the activity increase over dofetilide control, less the hit threshold is -13% (inactive).

`Cc1cccc(NC(=S)NC(=O)c2cc(-c3ccccc3)nc3ccccc23)c1`: the activity increase over dofetilide control, less the hit threshold is 8% (active).

Take `Cc1ccccc1-n1c(SCC(=O)N(C)C2CCS(=O)(=O)C2)nnc1-c1ccncc1` (stereo not drawn): the activity increase over dofetilide control, less the hit threshold is -8% (inactive).

As to `NC(=O)c1nsc(C(=O)N(CC(=O)NCc2ccccc2)c2ccc(F)cc2)c1N`, the activity increase over dofetilide control, less the hit threshold is -22% (inactive).

As for `Cc1ccc2c(c1)N(CCC(=O)NCc1cccnc1)C(=O)CO2`, the activity increase over dofetilide control, less the hit threshold is -17% (inactive).

As to `COCCNC(=O)C1CCN(S(=O)(=O)N2CCC3(CC2)OCCO3)CC1`, the activity increase over dofetilide control, less the hit threshold was -21% (inactive). Turning to `O=C(Nc1ccc(Cl)c(Cl)c1)Nc1nnc(CSc2ccccc2)s1`, the activity increase over dofetilide control, less the hit threshold was -10% (inactive).

On to `Cc1ccc2nc(SCC(=O)N3CCCCCC3)nc(=O)n2c1`, for which the activity increase over dofetilide control, less the hit threshold is -20% (inactive).

`Cc1ccc(C)c(NC(=S)NNC(=O)c2csc3c2CCC(C)C3)c1` (stereo not drawn): the activity increase over dofetilide control, less the hit threshold is 9% (active). Consider `CC(C)(C)c1ccc(C(=O)NC(=S)Nc2nc3c(s2)CCCC3)cc1`, for which the activity increase over dofetilide control, less the hit threshold is 13% (active). On to `O=C1c2ccccc2NC(c2ccc(Br)s2)N1O` (stereo not drawn), for which the activity increase over dofetilide control, less the hit threshold is 41% (active). On to `Cc1nnc(NC(=O)CN2CCN(Cc3ccc(F)cc3Cl)CC2)s1`, for which the activity increase over dofetilide control, less the hit threshold was -17% (inactive). Take `Nc1nc2c(s1)CCCCCCCCCC2`: the activity increase over dofetilide control, less the hit threshold was -11% (inactive). For the molecule `CCCCNC(=S)NNC(=O)c1ccc2c(c1)OCO2`, the activity increase over dofetilide control, less the hit threshold is -13% (inactive).

Turning to `CCN(CC)S(=O)(=O)c1ccc2[nH]c(=O)cc(C(=O)Nc3cccc(C(C)=O)c3)c2c1`, the activity increase over dofetilide control, less the hit threshold is -4% (inactive). Regarding `Cc1nn(-c2ccccc2)c(C)c1S(=O)(=O)O`, the activity increase over dofetilide control, less the hit threshold is -6% (inactive). The result for `Cc1nn(-c2ccccc2)c(Cl)c1/C=C1\SC(=S)NC1=O` reads 51% (active); that for `CCOC(=O)C1=C(O)c2ccccc2C(=O)/C1=C\c1ccc(CC)cc1`, 28% (active).

As to `Nc1nc2n(n1)C1(CCCCC1)C1=C(CCCC1)N2`, the activity increase over dofetilide control, less the hit threshold was -26% (inactive).

Regarding `COc1ccc2c(c1)O[C@@H](c1cccc(C(F)(F)F)c1)[C@H](OC(=O)NCCc1ccc(OC)c(OC)c1)C2=O`, the activity increase over dofetilide control, less the hit threshold is 3% (active). Turning to `Cc1ccc(S(=O)(=O)Nc2c(C)[nH]c(=O)[nH]c2=O)cc1C`, the activity increase over dofetilide control, less the hit threshold was -13% (inactive). The figure for `COC(=O)c1c(NS(=O)(=O)Cc2ccccc2)sc2c1CCCC2` is 31% (active); for `CCNC(=S)Nc1nc2c(cc1C(=O)OCC)CCCC2` it is 2% (active). Regarding `CCN(CC)c1ccc(/C=c2\sc3nnc(-c4ccccc4Cl)n3c2=O)cc1`, the activity increase over dofetilide control, less the hit threshold is -11% (inactive).

With `Cc1ccc(OCC(=O)NC(=S)Nc2ccc(Br)cn2)cc1C`, the activity increase over dofetilide control, less the hit threshold was -13% (inactive). For `Cc1cccc(N2CCN(C(=O)C3CCN(S(=O)(=O)c4cccnc4)CC3)CC2)c1C`, the activity increase over dofetilide control, less the hit threshold is -8% (inactive). Regarding `S=c1nc[nH]c2c1sc1nc(-c3ccccc3)c3c(c12)CCCC3`, the activity increase over dofetilide control, less the hit threshold was 80% (active). Consider `O=C(COc1ccc(Cl)cc1)N1CCN(Cc2ccc3c(c2)OCO3)CC1`, for which the activity increase over dofetilide control, less the hit threshold is -17% (inactive).
